{"source": "the supplement of paper PMC10646978", "conditions_in_all_cases": "modulator concentration 10 µM", "key": {"[1]": {"system": "RAW-Dual (murine macrophage reporter line)", "experiment": "NF-kB reporter (SEAP) activity fold change vs agonist alone; higher = enhanced NF-kB activity", "method_in_brief": "(§1)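 Overnight stimulation with a PRR agonist followed pre-incubation for 1 hour at 37 °C with compound at 10 μM final. This was done in RAW-Dual murine macrophage reporter cells seeded at 50 000 per well in 384-well plates. NF-κB (SEAP, QUANTI-Blue absorbance at 620 nm) and IRF (Lucia luciferase, QUANTI-Luc luminescence) were read from the supernatant. Each reporter's fold change relative to the mean agonist-only control on the same plate was averaged over replicate plates.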"}, "[2]": {"system": "RAW-Dual (murine macrophage reporter line)", "experiment": "IRF reporter (Lucia luciferase) activity fold change vs agonist alone; higher = enhanced IRF activity", "method_in_brief": "as §1"}, "[3]": {"system": "RAW-Dual (murine macrophage reporter line)", "experiment": "viability score (confluency relative to resting cells, overnight) (fraction); higher = more viable, active = viable (0.7 or more)", "method_in_brief": "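RAW-Dual macrophages in 384-well plates were exposed overnight to compound at 10 μM final. Confluency was imaged with IncuCyte, and two confluency masks were generated with IncuCyte software over all imaged wells. The viability score is confluency expressed relative to resting cells. Compounds were called viable if both masks exceeded 70% of resting cells.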"}, "[4]": {"conditions": "agonist: CpG ODN 1826 0.5 ug/mL"}}, "note": "± gives the standard deviation.", "data": [{"smiles": "O=S(=O)(NN=Cc1c[nH]c2ccccc12)c1ccc(Cl)cc1", "values": [{"measurement": "NF-kB reporter", "setting": "[1]; [4]", "result": "0.627 ± 0.053"}, {"measurement": "NF-kB reporter", "setting": "[1]; agonist: LPS 0.1 ug/mL", "result": "0.619 ± 0.029"}, {"measurement": "NF-kB reporter", "setting": "[1]; agonist: MPLA […]", "result": "0.844 ± 0.078"}, {"measurement": "IRF reporter", "setting": "[2]; agonist: 3'3'-cGAMP 10 ug/mL", "result": "0.0905 ± 0.0084"}, {"measurement": "IRF reporter", "setting": "[2]; agonist: LPS 0.1 ug/mL", "result": "1.32 ± 0.11"}, {"measurement": "IRF reporter", "setting": "[2]; agonist: MPLA […]", "result": "1.31 ± 0.13"}, {"measurement": "viability score", "setting": "[3]", "result": "0.962 (active)"}]}, {"smiles": "CC(=O)c1ccc(Nc2ncnc(Nc3ccc(C(C)=O)cc3)c2[N+](=O)[O-])cc1", "values": [{"measurement": "NF-kB reporter", "setting": "[1]; [4]", "result": "1.04 ± 0.1"}, {"measurement": "NF-kB reporter", "setting": "[1]; agonist: LPS 0.1 ug/mL", "result": "1.09 ± 0.076"}, {"measurement": "NF-kB reporter", "setting": "[1]; agonist: MPLA […]", "result": "0.939 ± 0.045"}, {"measurement": "IRF reporter", "setting": "[2]; agonist: 3'3'-cGAMP 10 ug/mL", "result": "1.01 ± 0.091"}, {"measurement": "IRF reporter", "setting": "[2]; agonist: LPS 0.1 ug/mL", "result": "1.06 ± 0.052"}, {"measurement": "IRF reporter", "setting": "[2]; agonist: MPLA […]", "result": "0.994 ± 0.076"}, {"measurement": "viability score", "setting": "[3]", "result": "0.991 (active)"}]}, {"smiles": "Nc1nccs1", "values": [{"measurement": "NF-kB reporter", "setting": "[1]; [4]", "result": "0.948 ± 0.14"}, {"measurement": "NF-kB reporter", "setting": "[1]; agonist: LPS 0.1 ug/mL", "result": "1.22 ± 0.088"}, {"measurement": "NF-kB reporter", "setting": "[1]; agonist: MPLA […]", "result": "0.91 ± 0.055"}, {"measurement": "IRF reporter", "setting": "[2]; agonist: 3'3'-cGAMP 10 ug/mL", "result": "0.89 ± 0.03"}, {"measurement": "IRF reporter", "setting": "[2]; agonist: LPS 0.1 ug/mL", "result": "1.32 ± 0.16"}, {"measurement": "IRF reporter", "setting": "[2]; agonist: MPLA […]", "result": "1.2 ± 0.09"}, {"measurement": "viability score", "setting": "[3]", "result": "1 (active)"}]}, {"smiles": "CN(C)CCC=C1c2ccccc2COc2ccccc21.Cl", "values": [{"measurement": "NF-kB reporter", "setting": "[1]; [4]", "result": "0.758 ± 0.18"}, {"measurement": "NF-kB reporter", "setting": "[1]; agonist: LPS 0.1 ug/mL", "result": "1.01 ± 0.054"}, {"measurement": "NF-kB reporter", "setting": "[1]; agonist: MPLA […]", "result": "1.06 ± 0.067"}, {"measurement": "IRF reporter", "setting": "[2]; agonist: 3'3'-cGAMP 10 ug/mL", "result": "0.576 ± 0.031"}, {"measurement": "IRF reporter", "setting": "[2]; agonist: LPS 0.1 ug/mL", "result": "1.22 ± 0.21"}, {"measurement": "IRF reporter", "setting": "[2]; agonist: MPLA […]", "result": "1.17 ± 0.2"}, {"measurement": "viability score", "setting": "[3]", "result": "0.978 (active)"}]}, {"smiles": "O=Cc1c[nH]c2ccccc12", "values": [{"measurement": "NF-kB reporter", "setting": "[1]; [4]", "result": "0.913 ± 0.2"}, {"measurement": "NF-kB reporter", "setting": "[1]; agonist: LPS 0.1 ug/mL", "result": "1.5 ± 0.14"}, {"measurement": "NF-kB reporter", "setting": "[1]; agonist: MPLA […]", "result": "1.4 ± 0.23"}, {"measurement": "IRF reporter", "setting": "[2]; agonist: 3'3'-cGAMP 10 ug/mL", "result": "0.982 ± 0.04"}, {"measurement": "IRF reporter", "setting": "[2]; agonist: LPS 0.1 ug/mL", "result": "1.25 ± 0.26"}, {"measurement": "IRF reporter", "setting": "[2]; agonist: MPLA […]", "result": "1.54 ± 0.16"}, {"measurement": "viability score", "setting": "[3]", "result": "0.985 (active)"}]}, {"smiles": "C=CCNC1=C2C[C@@H](C)C[C@H](OC)[C@H](O)[C@@H](C)/C=C(\\C)[C@H](OC(N)=O)[C@@H](OC)/C=C\\C=C(/C)C(=O)NC(=CC1=O)C2=O", "values": [{"measurement": "NF-kB reporter", "setting": "[1]; [4]", "result": "0.174 ± 0.0095"}, {"measurement": "NF-kB reporter", "setting": "[1]; agonist: LPS 0.1 ug/mL", "result": "0.215 ± 0.021"}, {"measurement": "NF-kB reporter", "setting": "[1]; agonist: MPLA […]", "result": "0.413 ± 0.042"}, {"measurement": "IRF reporter", "setting": "[2]; agonist: 3'3'-cGAMP 10 ug/mL", "result": "1.63 ± 0.15"}, {"measurement": "IRF reporter", "setting": "[2]; agonist: LPS 0.1 ug/mL", "result": "3.81 ± 0.34"}, {"measurement": "IRF reporter", "setting": "[2]; agonist: MPLA […]", "result": "3.4 ± 0.71"}, {"measurement": "viability score", "setting": "[3]", "result": "0.493 (inactive)"}]}, {"smiles": "O=C(O)CCC(=O)Nc1ccc(Br)cn1", "values": [{"measurement": "NF-kB reporter", "setting": "[1]; [4]", "result": "1.17 ± 0.098"}, {"measurement": "NF-kB reporter", "setting": "[1]; agonist: LPS 0.1 ug/mL", "result": "1.02 ± 0.066"}, {"measurement": "NF-kB reporter", "setting": "[1]; agonist: MPLA […]", "result": "1.02 ± 0.04"}, {"measurement": "IRF reporter", "setting": "[2]; agonist: 3'3'-cGAMP 10 ug/mL", "result": "1.02 ± 0.19"}, {"measurement": "IRF reporter", "setting": "[2]; agonist: LPS 0.1 ug/mL", "result": "1.12 ± 0.14"}, {"measurement": "IRF reporter", "setting": "[2]; agonist: MPLA […]", "result": "0.938 ± 0.27"}, {"measurement": "viability score", "setting": "[3]", "result": "0.997 (active)"}]}, {"smiles": "CCOc1ccc(CN(CCc2ccc3c(c2)OCO3)Cc2cccc3ccccc23)cc1", "values": [{"measurement": "NF-kB reporter", "setting": "[1]; [4]", "result": "0.73 ± 0.071"}, {"measurement": "NF-kB reporter", "setting": "[1]; agonist: LPS 0.1 ug/mL", "result": "0.888 ± 0.074"}, {"measurement": "NF-kB reporter", "setting": "[1]; agonist: MPLA […]", "result": "1.07 ± 0.074"}, {"measurement": "IRF reporter", "setting": "[2]; agonist: 3'3'-cGAMP 10 ug/mL", "result": "0.619 ± 0.061"}, {"measurement": "IRF reporter", "setting": "[2]; agonist: LPS 0.1 ug/mL", "result": "0.908 ± 0.045"}, {"measurement": "IRF reporter", "setting": "[2]; agonist: MPLA […]", "result": "1.04 ± 0.18"}, {"measurement": "viability score", "setting": "[3]", "result": "0.998 (active)"}]}]}
